# Calls of active or inactive are those of the source. Unless noted, no rule for the calls is given here.
# Assays:
# [1] = A549 cell viability effects, profiling panel, calcein-AM fluorescence, 48 h, basal (AID 1162); settings: higher = more signal; also: test concentration not given here
# [2] = adipocyte viability effects, profiling panel, cell-based, 3T3-L1 adipocytes, calcein-AM fluorescence, 48 h, basal (AID 1163); settings: 3T3-L1 adipocytes viability, higher = more signal; also: test concentration not given here
# [3] = HepG2 cell viability effects, profiling panel, calcein-AM fluorescence, 48 h, basal (AID 1164); settings: higher = more signal; also: test concentration not given here
# [4] = MM1S cell viability effects, profiling panel, calcein-AM fluorescence, 48 h, basal (AID 1165); settings: higher = more signal;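 also: viability of MM1S multiple myeloma cells under basal unstimulated conditions; test concentration not given here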
# [5] = basal RPMI8226 viability, no added stimulus, profiling panel, cell-based, calcein-AM fluorescence, 48 h, PK04 Diversity Set (AID 1166); settings: RPMI8226 myeloma viability, higher = more signal;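 also: cells grown under basal conditions without added stimulus; test concentration not given here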
# [6] = basal HepG2 mitochondrial membrane potential changes, profiling panel, cell-based, JC-1 fluorescence, 24 h, 100 nL compound (AID 1167); settings: higher = more signal; also: test concentration not given here
# [7] = basal 3T3-L1 adipocyte mitochondrial potential changes, profiling panel, cell-based, JC-1 fluorescence, 3T3-L1 adipocytes, 24 h, 100 nL compound (AID 1168); settings: JC-1 mitochondrial fluorescence, higher = more signal, called active from +8 up or from −8 down; also: test concentration not given here
# [8] = basal RPMI8226 mitochondrial membrane potential changes, profiling panel, cell-based, JC-1 fluorescence, 24 h, 100 nL compound (AID 1169); settings: RPMI8226 myeloma, JC-1 mitochondrial potential fluorescence, higher = more signal; also: test concentration not given here
# [9] = basal MM1S mitochondrial membrane potential changes, profiling panel, cell-based, JC-1 fluorescence, 24 h, 100 nL compound (AID 1170); settings: higher = more signal; also: test concentration not given here
# [10] = A549 lung cancer cell viability effects, profiling panel, resazurin fluorescence, 24 h, PK04 Diversity Set (AID 1171); settings: higher = more signal, called active from +8 up or from −8 down; also: test concentration not given here
# [11] = HepG2 liver cancer cell viability effects, profiling panel, resazurin fluorescence, 24 h, PK04 Diversity Set (AID 1172); settings: higher = more signal; also: test concentration not given here
# [12] = basal S. cerevisiae growth modulation, no modifier, primary screen, OD600, strain BY4716, 24 h, basal condition (AID 1173); settings: OD600, 24 h, higher = more signal, called active from +8 up or from −8 down
# [13] = MM1S myeloma cell viability, profiling panel, resazurin fluorescence, basal, 24 h, PK04 Diversity Set (AID 1174); settings: higher = more signal, called active from +8 up or from −8 down;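 also: MM1S multiple myeloma cell line; test concentration not given here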
# [14] = molecular target: Dihydroorotate dehydrogenase (quinone), mitochondrial (Plasmodium falciparum (isolate 3D7)) (UniProt Q08210); assay: PfDHODH enzyme inhibitors, primary screen, biochemical, C-terminal His tag, absorbance 600 nm (AID 1175); settings: DCIP absorbance 600 nm, higher = more signal, called active from +8 up or from −8 down;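 also: recombinant parasite enzyme with a five histidine tag at its C terminus; test concentration not given here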
# [15] = P. aeruginosa biofilm formation inhibitors, primary screen, strain PAO1, LB-PBS medium, absorbance 600 nm (AID 1176); also: test concentration not given here; settings: P. aeruginosa PAO1 growth/biofilm, A600, 12 h; higher = more signal
# [16] = S. cerevisiae RM11-1a growth modifiers, primary screen, strain RM11-1a, OD600, basal, 24 h (AID 1177); settings: OD600, 24 h, higher = more signal, called active from +8 up or from −8 down;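 also: cultures grown under basal conditions with no added stressor; test concentration not given here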
# [17] = E. coli acrAB mutant growth effects, primary screen, E. coli filamentation inducers, strain DRC39, OD650, 24 h (AID 1178); settings: higher = more signal, called active from +8 up or from −8 down;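 also: growth measured as culture turbidity by optical density at 650 nm; test concentration not given here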
# [18] = E. coli acrAB mutant growth effects, primary screen, E. coli filamentation inducers, strain DRC39, OD650, 48 h (AID 1179);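 also: screen aims at cell division blockers that make cells filament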; settings: E. coli DRC39 delta-acrAB growth, higher = more signal, called active from +8 up or from −8 down
# [19] = RPMI8226 myeloma cell viability, profiling panel, resazurin fluorescence, basal, 24 h, PK04 Diversity Set (AID 1180); settings: higher = more signal;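 also: RPMI8826 multiple myeloma cell line at 5000 cells per well; test concentration not given here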
# [20] = molecular target: E3 ubiquitin-protein ligase XIAP (Homo sapiens) (UniProt P98170); assay: XIAP binders, primary screen, biophysical, small-molecule microarray, fluorescence 635 nm (AID 1181); settings: small-molecule microarray binding, higher = more signal;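 also: score merges 667 nm emission and signal to noise over triplicate slides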
# Chain of E3 ubiquitin-protein ligase XIAP (Homo sapiens) (P98170 whole entry, looked up): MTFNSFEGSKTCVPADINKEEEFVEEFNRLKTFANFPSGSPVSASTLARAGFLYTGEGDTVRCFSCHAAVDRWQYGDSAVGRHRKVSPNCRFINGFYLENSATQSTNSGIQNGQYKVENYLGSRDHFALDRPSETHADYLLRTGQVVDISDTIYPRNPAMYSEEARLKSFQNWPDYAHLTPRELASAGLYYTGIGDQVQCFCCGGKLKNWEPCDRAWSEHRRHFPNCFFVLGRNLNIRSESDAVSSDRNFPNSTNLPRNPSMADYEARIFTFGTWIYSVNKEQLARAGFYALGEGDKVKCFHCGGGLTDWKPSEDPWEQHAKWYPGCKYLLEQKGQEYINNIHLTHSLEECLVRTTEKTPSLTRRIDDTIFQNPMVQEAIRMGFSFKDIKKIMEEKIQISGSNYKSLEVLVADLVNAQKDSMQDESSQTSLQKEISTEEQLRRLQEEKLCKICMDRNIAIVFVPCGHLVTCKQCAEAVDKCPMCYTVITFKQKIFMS
# Chain of Dihydroorotate dehydrogenase (quinone), mitochondrial (Plasmodium falciparum (isolate 3D7)) (Q08210 whole entry, looked up): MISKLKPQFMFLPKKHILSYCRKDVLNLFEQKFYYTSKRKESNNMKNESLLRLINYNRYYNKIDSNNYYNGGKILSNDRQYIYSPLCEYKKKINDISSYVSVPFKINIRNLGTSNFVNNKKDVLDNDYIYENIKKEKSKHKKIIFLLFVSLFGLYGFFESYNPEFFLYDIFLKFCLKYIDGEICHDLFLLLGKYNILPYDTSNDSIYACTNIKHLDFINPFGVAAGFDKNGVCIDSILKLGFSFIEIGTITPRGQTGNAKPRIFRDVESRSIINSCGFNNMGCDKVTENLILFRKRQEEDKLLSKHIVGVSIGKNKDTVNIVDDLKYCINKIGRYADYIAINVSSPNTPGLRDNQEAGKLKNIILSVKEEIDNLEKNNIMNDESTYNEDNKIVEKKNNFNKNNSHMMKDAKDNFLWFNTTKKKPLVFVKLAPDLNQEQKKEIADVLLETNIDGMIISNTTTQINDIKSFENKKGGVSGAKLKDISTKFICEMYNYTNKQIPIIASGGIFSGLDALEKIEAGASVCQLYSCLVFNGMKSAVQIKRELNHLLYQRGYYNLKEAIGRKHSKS
smiles,measurement,setting,value
N#Cc1ccc(NN2C(C(O)CCc3ccccc3)C=CC3C(=O)N(c4ccccc4)C(=O)C32)cc1 (stereo not given),z-score,[1],0.422
same,z-score,[2],-0.191
same,z-score,[3],1.18
same,z-score,[4],0.197
same,z-score,[5],-0.0961
same,z-score,[6],-0.256
same,z-score,[7],-0.0951 (inactive)
same,z-score,[8],0.245
same,z-score,[9],0.419
same,z-score,[10],0.197 (inactive)
same,z-score,[11],-0.618
same,z-score,[12],-0.333 (inactive)
same,z-score,[13],-0.611 (inactive)
same,composite z-score,[14],-2.09 (inactive)
same,z-score,[15],1.01 (inactive)
same,z-score,[16],-1.97 (inactive)
same,z-score,[17],0.143 (inactive)
same,z-score,[18],0.7 (inactive)
same,z-score,[19],-0.152
same,composite z-score,[20],-0.127
CC(=O)NCCCC[C@@H]1NC(=O)[C@H]2C[C@@H](C(=O)NCCCCCCN(C)C)[C@@H](c3ccc(O)cc3)N2C1=O,z-score,[1],-0.345
same,z-score,[2],1.03
same,z-score,[3],-1.23
same,z-score,[4],-0.327
same,z-score,[5],-0.551
same,z-score,[6],-0.755
same,z-score,[7],0.154 (inactive)
same,z-score,[8],0.669
same,z-score,[9],0.116
same,z-score,[10],-1.27 (inactive)
same,z-score,[11],-0.666
same,z-score,[12],-0.191 (inactive)
same,z-score,[13],-1.56 (inactive)
same,composite z-score,[14],-0.231 (inactive)
same,z-score,[15],-0.0059 (inactive)
same,z-score,[16],-0.0236 (inactive)
same,z-score,[17],-1.04 (inactive)
same,z-score,[18],-1.53 (inactive)
same,z-score,[19],-1.28
same,composite z-score,[20],0.217
C=C(CCCC)/C(=C/C[C@@H](OC(=O)c1ccncc1)c1cccc(OCCO)c1)c1cc(C(=O)OC)ccc1OC,z-score,[1],1.25
same,z-score,[2],-0.209
same,z-score,[3],0.872
same,z-score,[4],-2.25
same,z-score,[5],-2.99
same,z-score,[6],2.91
same,z-score,[7],0.244 (inactive)
same,z-score,[8],0.0948
same,z-score,[9],-0.132
same,z-score,[10],0.767 (inactive)
same,z-score,[11],1.02
same,z-score,[12],0.199 (inactive)
same,z-score,[13],-0.73 (inactive)
same,composite z-score,[14],-0.757 (inactive)
same,z-score,[15],1.05 (inactive)
same,z-score,[16],0.0731 (inactive)
same,z-score,[17],1.81 (inactive)
same,z-score,[18],1.33 (inactive)
same,z-score,[19],-0.647
same,composite z-score,[20],0.137
COCCOC(=O)N1C(=O)[C@@]2(c3cc(C#CCNC(N)=O)ccc31)[C@H](C(=O)N1CCCCCCC1)[C@H]1C(=O)O[C@H](c3ccccc3)[C@H](c3ccccc3)N1[C@@H]2c1ccccc1OCCO,z-score,[1],1.01
same,z-score,[2],-0.177
same,z-score,[3],1.04
same,z-score,[4],1.38
same,z-score,[5],0.767
same,z-score,[6],-1.3
same,z-score,[7],0.315 (inactive)
same,z-score,[8],-0.587
same,z-score,[9],-1.57
same,z-score,[10],-0.307 (inactive)
same,z-score,[11],0.0533
same,z-score,[12],1.41 (inactive)
same,z-score,[13],0.188 (inactive)
same,composite z-score,[14],0.641 (inactive)
same,z-score,[15],2.08 (inactive)
same,z-score,[16],2.43 (inactive)
same,z-score,[17],0.532 (inactive)
same,z-score,[18],0.614 (inactive)
same,z-score,[19],0.368
same,composite z-score,[20],0.291
CCCC=C(CCC)[C@@H](NS(=O)(=O)c1ccc(-c2ccccc2)cc1)c1ccc(C(=O)OC)cc1,z-score,[1],-1.34
same,z-score,[2],0.906
same,z-score,[3],-1.52
same,z-score,[4],-1.18
same,z-score,[5],-2.93
same,z-score,[6],-4.34
same,z-score,[7],0.0846 (inactive)
same,z-score,[8],0.326
same,z-score,[9],-1.78
same,z-score,[10],1.35 (inactive)
same,z-score,[11],0.0252
same,z-score,[12],1.72 (inactive)
same,z-score,[13],0.303 (inactive)
same,composite z-score,[14],-4.09 (inactive)
same,z-score,[15],2.67 (inactive)
same,z-score,[16],0.239 (inactive)
same,z-score,[17],-0.811 (inactive)
same,z-score,[18],-0.299 (inactive)
same,z-score,[19],0.305
same,composite z-score,[20],-0.0948
O=C1C[C@@](C(=O)NC2CC2)(c2ccc([N+](=O)[O-])cc2)[C@@H](c2ccc(CO)cc2I)N1CC12CC3CC(CC(C3)C1)C2,z-score,[1],-2.31
same,z-score,[2],-0.375
same,z-score,[3],-5.04
same,z-score,[4],-3.83
same,z-score,[5],-4.33
same,z-score,[6],-2.32
same,z-score,[7],-0.869 (inactive)
same,z-score,[8],-1.02
same,z-score,[9],-2.4
same,z-score,[10],-3.35 (inactive)
same,z-score,[11],-3.54
same,z-score,[12],0.579 (inactive)
same,z-score,[13],-6.88 (inactive)
same,composite z-score,[14],1.59 (inactive)
same,z-score,[15],1.2 (inactive)
same,z-score,[16],2.54 (inactive)
same,z-score,[17],-0.56 (inactive)
same,z-score,[18],-0.869 (inactive)
same,z-score,[19],-5.45
same,composite z-score,[20],-0.095
CCCN1C(=O)[C@@]2(CCS(=O)(=O)c3ccccc3)N=C(c3ccc(OCCCO)cc3)O[C@H]2c2ccccc21,z-score,[1],-1.3
same,z-score,[2],2.41
same,z-score,[3],-0.64
same,z-score,[4],-0.454
same,z-score,[5],-3.68
same,z-score,[6],0.241
same,z-score,[7],0.535 (inactive)
same,z-score,[8],-1.31
same,z-score,[9],-0.148
same,z-score,[10],-1.33 (inactive)
same,z-score,[11],-0.561
same,z-score,[12],1.27 (inactive)
same,z-score,[13],-1.03 (inactive)
same,composite z-score,[14],2.02 (inactive)
same,z-score,[15],0.469 (inactive)
same,z-score,[16],1.56 (inactive)
same,z-score,[17],0.861 (inactive)
same,z-score,[18],0.163 (inactive)
same,z-score,[19],-2.15
same,composite z-score,[20],-0.072
NC(=O)NCC#Cc1ccc2c(c1)[C@]1(C(=O)N2)[C@H](C(N)=O)[C@H]2C(=O)O[C@H](c3ccccc3)[C@H](c3ccccc3)N2[C@@H]1c1ccccc1OCCO,z-score,[1],-1.23
same,z-score,[2],0.634
same,z-score,[3],-0.945
same,z-score,[4],-0.211
same,z-score,[5],-0.186
same,z-score,[6],-1.01
same,z-score,[7],-0.287 (inactive)
same,z-score,[8],-1.05
same,z-score,[9],-0.386
same,z-score,[10],0.79 (inactive)
same,z-score,[11],0.979
same,z-score,[12],-0.275 (inactive)
same,z-score,[13],0.369 (inactive)
same,composite z-score,[14],-0.793 (inactive)
same,z-score,[15],0.75 (inactive)
same,z-score,[16],0.785 (inactive)
same,z-score,[17],0.285 (inactive)
same,z-score,[18],0.0072 (inactive)
same,z-score,[19],0.295
same,composite z-score,[20],0.234
Cc1ccc(S(=O)(=O)N2[C@@H](c3ccccc3)C(C(=O)O)=CC[C@H]2c2ccccc2)cc1,z-score,[1],-0.0225
same,z-score,[2],-0.426
same,z-score,[3],-0.335
same,z-score,[4],-0.107
same,z-score,[5],-1.25
same,z-score,[6],-0.923
same,z-score,[7],-0.17 (inactive)
same,z-score,[8],0.621
same,z-score,[9],0.675
same,z-score,[10],-1.08 (inactive)
same,z-score,[11],-1.18
same,z-score,[12],0.131 (inactive)
same,z-score,[13],-2.14 (inactive)
same,composite z-score,[14],1.03 (inactive)
same,z-score,[15],-0.0727 (inactive)
same,z-score,[16],0.256 (inactive)
same,z-score,[17],-0.992 (inactive)
same,z-score,[18],-1.25 (inactive)
same,z-score,[19],-1.8
same,composite z-score,[20],0.261
